Test results as given in ChEMBL document CHEMBL5308504, “Tm Shift (DSF) assay results for EUbOPEN Chemogenomics Library” (2023).

Experiments:
Settings in all cases: Compound concentration 20.0 uM, Protein concentration 2.0 uM, Result type QC Liability
[1] = target: Tyrosine-protein kinase ABL1 (Homo sapiens) (UniProt P00519)
[2] = target: Cyclin-dependent kinase 2 (Homo sapiens) (UniProt P24941)
[3] = target: Casein kinase I isoform delta (Homo sapiens) (UniProt P48730)
[4] = target: Glycogen synthase kinase-3 beta (Homo sapiens) (UniProt P49841)
Glycogen synthase kinase-3 beta (Homo sapiens), sequence (P49841 whole entry, looked up): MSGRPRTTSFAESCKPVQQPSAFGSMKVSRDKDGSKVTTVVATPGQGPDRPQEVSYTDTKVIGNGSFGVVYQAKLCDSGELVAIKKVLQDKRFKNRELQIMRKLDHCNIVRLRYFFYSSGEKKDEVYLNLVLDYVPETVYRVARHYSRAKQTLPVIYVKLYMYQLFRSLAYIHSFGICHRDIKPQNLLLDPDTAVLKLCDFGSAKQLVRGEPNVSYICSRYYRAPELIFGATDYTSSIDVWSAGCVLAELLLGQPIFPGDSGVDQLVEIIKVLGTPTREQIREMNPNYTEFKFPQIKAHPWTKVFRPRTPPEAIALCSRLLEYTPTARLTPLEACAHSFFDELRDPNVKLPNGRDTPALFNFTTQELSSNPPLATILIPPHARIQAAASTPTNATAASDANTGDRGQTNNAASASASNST

[5] = target: Mitogen-activated protein kinase 1 (Homo sapiens) (UniProt P28482)
Mitogen-activated protein kinase 1 (Homo sapiens), sequence (P28482 whole entry): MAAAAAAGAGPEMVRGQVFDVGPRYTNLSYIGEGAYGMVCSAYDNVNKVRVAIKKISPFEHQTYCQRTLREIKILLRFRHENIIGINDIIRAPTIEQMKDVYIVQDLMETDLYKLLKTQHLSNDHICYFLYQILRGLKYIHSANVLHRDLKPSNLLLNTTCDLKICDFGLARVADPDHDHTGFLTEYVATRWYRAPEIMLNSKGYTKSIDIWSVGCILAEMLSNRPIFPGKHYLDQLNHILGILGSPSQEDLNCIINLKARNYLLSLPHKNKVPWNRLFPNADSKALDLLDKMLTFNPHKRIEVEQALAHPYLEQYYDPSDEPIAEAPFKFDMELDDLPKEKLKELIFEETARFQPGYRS

[6] = target: T1, Aurora kinase A (Homo sapiens) (UniProt O14965)
T1 sequence (whole entry): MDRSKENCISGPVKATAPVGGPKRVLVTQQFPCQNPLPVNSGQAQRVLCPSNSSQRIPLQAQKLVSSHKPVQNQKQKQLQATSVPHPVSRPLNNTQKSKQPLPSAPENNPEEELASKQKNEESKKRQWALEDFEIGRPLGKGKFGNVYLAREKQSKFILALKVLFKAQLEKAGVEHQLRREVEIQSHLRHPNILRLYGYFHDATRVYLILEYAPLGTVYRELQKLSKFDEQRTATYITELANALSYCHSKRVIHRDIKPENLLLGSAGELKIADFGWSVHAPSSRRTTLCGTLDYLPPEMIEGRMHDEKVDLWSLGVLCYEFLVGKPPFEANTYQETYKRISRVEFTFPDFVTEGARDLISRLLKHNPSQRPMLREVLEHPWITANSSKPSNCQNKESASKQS

Tyrosine-protein kinase ABL1 (Homo sapiens), sequence (P00519 whole entry): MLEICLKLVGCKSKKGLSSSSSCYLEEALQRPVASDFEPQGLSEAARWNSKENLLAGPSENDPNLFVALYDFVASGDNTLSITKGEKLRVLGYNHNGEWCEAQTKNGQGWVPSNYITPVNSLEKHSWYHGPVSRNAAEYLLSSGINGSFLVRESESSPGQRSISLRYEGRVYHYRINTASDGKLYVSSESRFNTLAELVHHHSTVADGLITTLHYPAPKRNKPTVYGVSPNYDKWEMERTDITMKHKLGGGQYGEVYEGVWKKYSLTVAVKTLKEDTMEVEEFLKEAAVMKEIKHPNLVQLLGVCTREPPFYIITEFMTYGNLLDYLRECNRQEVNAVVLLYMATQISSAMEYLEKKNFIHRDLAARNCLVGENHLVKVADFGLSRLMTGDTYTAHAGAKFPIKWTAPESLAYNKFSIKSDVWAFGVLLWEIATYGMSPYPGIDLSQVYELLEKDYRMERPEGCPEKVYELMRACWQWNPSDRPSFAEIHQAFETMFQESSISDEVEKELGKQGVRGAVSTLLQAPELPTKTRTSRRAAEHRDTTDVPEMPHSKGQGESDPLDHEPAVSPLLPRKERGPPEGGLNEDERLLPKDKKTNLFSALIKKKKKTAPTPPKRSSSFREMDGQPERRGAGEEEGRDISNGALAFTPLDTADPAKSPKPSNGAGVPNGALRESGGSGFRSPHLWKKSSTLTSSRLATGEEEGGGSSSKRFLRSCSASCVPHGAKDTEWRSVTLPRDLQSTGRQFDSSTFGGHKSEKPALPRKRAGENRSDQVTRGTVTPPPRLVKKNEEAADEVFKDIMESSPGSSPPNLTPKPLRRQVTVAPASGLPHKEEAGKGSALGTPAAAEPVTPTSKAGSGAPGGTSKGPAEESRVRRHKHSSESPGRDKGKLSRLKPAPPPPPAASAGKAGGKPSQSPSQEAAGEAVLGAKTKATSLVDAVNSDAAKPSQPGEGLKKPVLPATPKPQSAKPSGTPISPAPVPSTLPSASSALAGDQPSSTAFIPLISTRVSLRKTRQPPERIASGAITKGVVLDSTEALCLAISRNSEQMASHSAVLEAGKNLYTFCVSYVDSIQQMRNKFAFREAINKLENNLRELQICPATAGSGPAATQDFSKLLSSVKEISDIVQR
Casein kinase I isoform delta (Homo sapiens), sequence (P48730 whole entry, looked up, canonical isoform): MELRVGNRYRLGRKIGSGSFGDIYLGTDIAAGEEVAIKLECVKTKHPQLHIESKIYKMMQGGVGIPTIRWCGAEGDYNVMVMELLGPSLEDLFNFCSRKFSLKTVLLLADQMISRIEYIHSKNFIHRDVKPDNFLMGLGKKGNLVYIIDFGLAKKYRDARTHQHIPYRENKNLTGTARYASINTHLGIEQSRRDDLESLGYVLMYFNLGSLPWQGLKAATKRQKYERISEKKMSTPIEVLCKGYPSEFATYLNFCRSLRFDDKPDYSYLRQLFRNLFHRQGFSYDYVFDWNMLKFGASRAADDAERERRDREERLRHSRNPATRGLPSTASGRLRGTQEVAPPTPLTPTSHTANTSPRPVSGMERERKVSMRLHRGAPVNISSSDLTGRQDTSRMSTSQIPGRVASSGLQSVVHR

Compound | ΔTm [1] [°C] | ΔTm [2] [°C] | ΔTm [3] [°C] | ΔTm [4] [°C] | ΔTm [5] [°C] | ΔTm [6] [°C]
Nc1ncc2c(n1)-c1c([nH]c3ccc(C4CC4)cc13)CCCC2 | 0.19 | -0.43 | -0.06 | 2.09 | 0.41 | -0.12
O=C(O)c1ccc(CN2C[C@@H]3C[C@H]2CN3Cc2ccc(Oc3ccc(-c4ncco4)cc3)cc2)cc1 | 0.42 | 0.83 | 0.25 | -0.14 | 0.14 | -0.18
CCc1cc2c(cc1N1CCC(N3CCOCC3)CC1)C(C)(C)c1[nH]c3cc(C#N)ccc3c1C2=O | 0.88 | 1.02 | 0.16 | 0.18 | 0.1 | -0.02
Fc1cccc(-n2cnc3c(NCc4nc5c(F)c(F)ccc5[nH]4)nc(N4CCOCC4)nc32)c1 | 1.99 | 0.74 | 3.88 | 1.83 | 0.22 | 0.74
COc1cc(C)c(S(=O)(=O)N(C)CCC(=O)N[C@H]2CC[C@@H](N3CCC4CN(C)CC4C3)CC2)c(C)c1 (stereo partly drawn) | 0.38 | -0.04 | 0.64 | 0.15 | 0.83 | -0.36
Cn1c(C2(NC(=O)c3ccc(NCC4CCCCC4)nc3)CCC2)nc2ccc(/C=C/C(=O)O)cc21 | 0.22 | 0.23 | 0.38 | -1.07 | 0.02 | 0.04
Nc1nccc(-c2c(-c3ccc(F)cc3)ncn2C2CCN(Cc3ccon3)CC2)n1 | 0.7 | 0.23 | 10.1 | 6.87 | 0.36 | -0.88
O=C(O)c1ccc2c(c1)nc(NCc1ccccc1)c1ncncc12 | 0.29 | 1.34 | 0.62 | 1.21 | 0.05 | 1.85
CCCCC/C=C/C=C1/C(=O)C=C[C@@H]1C/C=C\CCCC(=O)O | -2.05 | -0.61 | -0.75 | -0.25 | -0.53 | -1.52
CC(C)Oc1ccc(Cc2ccc(NC3=NCCN3)cc2)cc1 | 0.13 | 0.19 | -0.09 | -0.57 | -0.5 | -0.48
N=C(N)NCCC[C@@H](NC(=O)C(c1ccccc1)c1ccccc1)C(=O)NCc1ccc(CNC(N)=O)cc1 | 0.37 | 0.62 | 0.21 | -0.25 | 0.26 | 0.1
C[C@@]1(Cc2ccc(C#N)cc2)C(=O)N(c2cc(Cl)cc(Cl)c2)c2ncc(C(=O)NC3(c4nc(C5CCC5)no4)CC3)n21 | 0.13 | -0.03 | 3.08 | 10.7 | 3.07 | 11.8
CN(C(=O)c1ccccc1)c1ccc2c(c1)[nH]/c(=N\C(=O)c1ccc(Br)s1)n2CCC(N)=O | 3.94 | 0.69 | 6.56 | 0.89 | 0.41 | 3.75
COc1ccccc1[C@@H]1CNCCC12CCN(C(=O)[C@](OC)(c1ccccc1)C(F)(F)F)CC2 | 0.26 | 0.48 | 0.35 | -1.18 | -0.22 | -0.11
Cc1csc(-c2nnc(Nc3ccc(Oc4ncccc4-c4ccnc(N)n4)cc3)c3ccccc23)c1 | 7.01 | 0.42 | 0.58 | -4.11 | 4.87 | 13.8
CN(C)C/C=C/C(=O)Nc1ccc(C(=O)Nc2cccc(Nc3ncc(Cl)c(-c4c[nH]c5ccccc45)n3)c2)cc1 | 6.42 | 7.89 | -0.47 | 12.9 | -1.25 | 10.2
CNC(=O)COc1cc2cc(Nc3nc(N4CCC(C(=O)N(C)C)CC4)ncc3Cl)cc(OC)c2n(C)c1=O | -0.18 | -0.4 | 0.17 | -0.71 | 0.01 | -0.26
CN(C1CCc2c(c3ccccc3n2CC(=O)O)C1)S(=O)(=O)c1ccc(F)cc1 (stereo not drawn) | 0.59 | 0.46 | -0.23 | 0 | -0.11 | 0.35
Cc1nc2ccccc2c(-c2ccc3c4c(ccnc24)CCO3)c1[C@H](OC(C)(C)C)C(=O)O | -0.44 | 0.2 | 0.28 | -0.88 | 0.3 | -0.03

Compound | ΔTm [1] [°C] | ΔTm [2] [°C] | ΔTm [3] [°C] | ΔTm [4] [°C] | ΔTm [5] [°C] | ΔTm [6] [°C]
COc1cc(F)ccc1-c1ncnc(Nc2cccc(C[S@](C)(=N)=O)c2)n1 | 2.58 | 3.09 | 0.27 | 10.1 | 0.36 | 3.39
Cn1cc(-n2cnc3c(NCc4nc5cc(Cl)c(Cl)cc5[nH]4)nc(N4CCOCC4)nc32)cn1 | -0.15 | 0.06 | -0.03 | 2.12 | -0.02 | 0.53
O=C(O)CCC/C=C\C[C@@H]1[C@@H](/C=C/[C@@H](O)COc2cccc(C(F)(F)F)c2)[C@H](O)C[C@@H]1O | 0.54 | 0.59 | 0.07 | 0.65 | -0.39 | -0.25
CN(C)[C@H]1CC[C@H](Nc2ncc3ncnc(Nc4ccc(F)c(Cl)c4)c3n2)CC1 | 3.21 | 1.27 | 1.07 | 1.75 | 0.51 | 0.2
c1ccc(C(OC2CCN(CCCc3nnn[nH]3)CC2)c2ccccc2)cc1 | 0.21 | 0.54 | -0.14 | 0.65 | -0.05 | -0.34
FC(F)(F)c1ccc(CNc2ccc(Cc3c[nH]c4ncc(Cl)cc34)cn2)cn1 | -2.59 | 1.62 | 1.05 | -0.38 | 0.93 | 10.6
CC1(C)Cc2nc(C3CCCC3)c([C@@H](F)c3ccc(C(F)(F)F)cc3)c(C3CCCCC3)c2[C@@H](O)C1 | 0 | 1.04 | 0.11 | 0 | 0.06 | -0.24
Cc1nc2cccnc2n2c(-c3cc([C@@]4(O)CCCOC4)ccc3Cl)nnc12 | -0.53 | 0.88 | 0.26 | -0.63 | 0 | -0.06
CN1C(=O)Cc2ccc(-c3ccc(C[C@@H](C#N)NC(=O)[C@@H]4N[C@H]5CC[C@@H]4C5)c(F)c3)cc21 | -0.52 | 0.33 | 0.17 | -0.31 | -0.2 | -0.07
Cn1cncc1-c1cn(-c2cccc(C(=O)Nc3cccc(C(F)(F)F)c3)c2)nn1 | 7.19 | 0.01 | -7.39 | -0.16 | -8.38 | 1.95
Nc1ncnc2c1ccn2[C@@H]1O[C@H]([C@@H](O)c2ccccc2)[C@@H](O)[C@H]1O | 0.21 | 0.7 | 0.65 | -0.88 | 0.25 | -1.22
Cc1nn(-c2ccccc2)c(Nc2ccccc2C(=O)O)c1-c1cc2nccnc2c(F)c1F | -0.68 | 0.56 | 0.22 | 1 | 0.47 | 0.69
Cc1cc2c(ncn2C2(C)CN(C(=O)c3ccn(CC4CCN([C@H]5C=CCCCC5)CC4)c3)C2)c(N)n1 | 0.14 | 1.09 | -0.14 | -0.26 | 0.62 | -1
O=C(O)c1ccc(OCCCc2ccc(OCCCCOC3CCCCC3)cc2)c(C(=O)NC2CCCC(C(=O)O)C2)c1 (stereo not drawn) | -0.97 | -0.34 | 0.18 | -0.84 | -0.39 | -1.1
CC/C(=C(\c1ccccc1)c1ccc(OCCN(C)C)cc1)c1ccccc1 | -1.51 | -1.86 | 0.3 | -1.42 | -0.3 | -2.91
CCC(C)(C)CC[C@H](NC(=O)N1CCOCC1)C(=O)NC1(C#N)CCN(C)CC1 | -0.14 | 0.95 | 0.34 | 0.11 | 0.54 | 0.69
CN1C(=O)Cc2ccc(-c3ccc(C[C@@H](C#N)NC(=O)[C@H]4N[C@@H]5CC[C@H]4C5)c(F)c3)cc21 | 0.24 | 0.52 | 0.41 | 0.41 | 0.5 | 0.8
CN(C)C(=O)Cn1cc(-c2nc(C3(c4ccc(-c5cnc(N)nc5)cc4)CC3)no2)cn1 | 0.7 | 0.53 | 0.13 | -0.37 | 0.16 | 1.51
CC(=O)Oc1ccc2c(c1)[C@@]1(C)CCC[C@](C)(C(=O)OC(=O)[C@@]3(C)CCC[C@]4(C)c5cc(OC(C)=O)ccc5CC[C@@H]34)[C@@H]1CC2 | 0.17 | 0.49 | 0.28 | -0.85 | -2.79 | -1.32
